This is one part of a sample in which hits are shown more often than they occur.
Integrin act MD: activates integrin-mediated alleviation for muscular dystrophy | alpha7betagal myoblasts, beta-gal FDG fluorescence, 48 h | Potency, µM (top dose mostly 38.3 µM), inactives show at the highest dose activation, actives largely listed as activators | 350,000 compounds, 0.064% hits | AID 624291;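 note: potency is the fitted concentration of half-maximal effect; 100% = response of the positive control SU9516; nearly all actives have a fitted effect of over 60% in size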
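Alpha7betagal+/- myoblasts (passage 13) were plated 16-24 hr, then exposed to compounds (1:260 dilution of DMSO stock) for 48 hours at 37C. After MPER lysis, β-galactosidase reporter activity was read as FDG fluorescence (ex 480/em 540) after 30 minutes.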
Giardia kill: Giardia lamblia killing. 340,000 compounds, 0.15% hits. Giardia lamblia trophozoite viability. activity change, % at 7.66 µM, hits read low. AID 540267; in the data active = activity change below about -80%; inconclusive = between about -30% and that limit;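 note: parasites exposed to compound for two days anaerobically before the ATP read; % is set by controls: 0 for no effect and ±100 for the full control effect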
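Trophozoite viability was measured as ATP-dependent luminescence, read 15-30 min after reagent addition. Before that, parasites at 100 cells/well were exposed to compounds for 48 h, anaerobically, at 37 deg C.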
Gal4-VP16 FLuc: counter-screen for ROR gamma inhibitors: Gal4-VP16 reporter; Drosophila S2 Gal4-VP16 UAS-luciferase, luminescence, 20 h; Potency, µM (doses to about 53.6 µM), inactives show top-dose activity, negative = inhibition, hits mostly inhibitors; 310,000 compounds, 3.5% hits;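 note: Gal4-VP16 expression switched on by copper sulfate through the metallothionein promoter; potency is the fitted concentration of half-maximal effect; % is set by controls: 0 for no effect and ±100 for the full control effect; nearly all actives have a fitted effect of over 50% in size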
RORgamma inh: ROR gamma (mouse) transcription inhibition; P51450; Drosophila S2 Gal4-RORgamma UAS-luciferase reporter, 20 h; Potency, µM (titrated, usually from 53.6 µM), inactives show at the top dose activity change, negative = inhibition, actives largely listed as inhibitors; 310,000 compounds, 5.4% hits; note: potency is the fitted concentration of half-maximal effect; % is set by controls: 0 for no effect and ±100 for the full control effect; nearly all actives have a fitted effect of over 60% in size
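Stable Schneider cell line, Gal4 DNA-binding domain fused to ROR gamma, UAS-luciferase. Cmpd 1 hr RT → CuSO4 700 uM final → 20 hr RT → luciferase reagent 10 min → luminescence.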
ERG-DNA inh: inhibitors of human ERG Ets domain-DNA interaction; P11308; fluorescence polarization, His-ERG Ets domain / labelled DNA; Potency, µM (titrated, usually from 76.9 µM), for the others: at the highest dose FP activity, negative = inhibition, usual class: inhibitors; 370,000 compounds, 0.028% hits; active = well fitted inhibition curve with a large enough effect in the polarisation, with a control signal flat; inconclusive = small, poorly fitted or top-dose-only effect, or effect the other way, or a change in a side signal; inactive = no such curve, though single readings can be large or run the other way; the % refers to the polarisation;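 note: polarization taken with two DNA probes labelled with fluorescein and Texas red; potency is the fitted concentration of half-maximal effect; % of control where 0% means no effect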
Target sequence (P11308 whole entry, looked up, the tested form may be a part): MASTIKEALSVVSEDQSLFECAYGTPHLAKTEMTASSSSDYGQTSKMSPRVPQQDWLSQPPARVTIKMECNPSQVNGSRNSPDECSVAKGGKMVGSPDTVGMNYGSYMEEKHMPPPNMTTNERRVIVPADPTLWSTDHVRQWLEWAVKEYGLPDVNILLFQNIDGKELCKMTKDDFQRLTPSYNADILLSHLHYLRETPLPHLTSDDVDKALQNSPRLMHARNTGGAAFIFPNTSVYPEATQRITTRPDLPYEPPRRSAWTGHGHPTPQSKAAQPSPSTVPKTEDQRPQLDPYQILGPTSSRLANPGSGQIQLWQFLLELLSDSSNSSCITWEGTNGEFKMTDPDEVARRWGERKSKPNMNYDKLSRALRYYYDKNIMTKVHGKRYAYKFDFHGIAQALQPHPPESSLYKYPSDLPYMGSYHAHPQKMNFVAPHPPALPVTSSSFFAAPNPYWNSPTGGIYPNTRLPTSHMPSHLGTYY
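His-tagged ERG Ets domain (1 uM in the protein solution; 300mM KCl, 50mM Tris-HCl, 1mM EDTA, 1mM DTT, pH 7.5) received compound, then a probe mix of 5 nM fluorescein-DNA and 100nM Texas-615-DNA. Fluorescence polarization was read for both dyes.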
* = called active by the depositor; ? = inconclusive; . = no result given; [ ] = dose if it differs, or a comment. Unless noted, calls come from the whole dose curve; as a rule, active = well fitted curve in the direction sought with a large enough effect; inconclusive = small, poorly fitted or top-dose-only effect, or another doubt; inactive = no such curve, though single readings can be large; an effect the other way counts as inactive or inconclusive.

SMILES	Integrin act MD	Giardia kill	Gal4-VP16 FLuc	RORgamma inh	ERG-DNA inh
Cc1nn(-c2ccc(C(=O)O)cc2)c(N)c1-c1ccccc1	?	?	?	10µM*	10%
CC(C)(C)c1ccc(-c2noc(C(=O)NN)n2)cc1	-14%	31	-28%	10µM*	0%
O=C(Nc1nnc(CCc2ccccc2)s1)c1ccc(F)cc1	38%	-4	13%	-28%	-3%
COc1ccc(C(=O)Nc2ccccc2SCc2cc(=O)n3nc(C)sc3n2)cc1OC	-6%	20	-2%	1%	-5%
O=C(Cc1ccc(-c2ccccc2)cc1)NCCS(=O)(=O)N1CCN(c2ccc(F)cc2)CC1	.	.	.	.	-8%
N#C/C(=C(/O)COC(=O)c1ccc(Cl)c(S(=O)(=O)N2CCOCC2)c1)c1nc2ccccc2[nH]1	-16%	-19	7.1µM*	3.5µM*	-2%
O=C(O)COc1ccccc1/C=N/NC(=O)c1ccc2c(c1)OCCO2	-23%	-20	?	?	-5%
Fc1ccc(CCNC(=S)Nc2ccc(F)c(Cl)c2)cc1	0%	2	?	7.1µM*	6%
Cc1oc(/N=C/c2ccccc2)c(C#N)c1C	-2%	12	-4%	0%	8%
Cc1ccc(C(=O)Nc2nnc(-c3ccncc3)o2)cc1	-10%	-3	5%	0%	-6%
COc1cc(/C=N/n2nnnc2N)cc(Cl)c1OC	-15%	8	.	.	-12%
COc1cccc(Nc2nc3ccc(OC)cc3s2)c1	-8%	3	?	11µM*	6%
COCCNC(=S)NNc1ccccc1[N+](=O)[O-]	18%	5	11µM*	?	0%
C=CCN1C(c2cccc(C(F)(F)F)c2)=CS/C1=C(\C#N)c1nnc(N2CCOCC2)n1-c1ccccc1	14%	.	.	.	.
O=C(N/N=C/c1cc(Br)cc([N+](=O)[O-])c1O)c1ccc(NC(=O)c2ccc(F)cc2)cc1	5%	2	11µM*	8.9µM*	21%
CCOc1cccc2cc(-c3cn4cc(C)ccc4n3)c(=O)oc12	-1%	?	?	0.79µM*	-1%
COc1ccc(CCC(=O)NNC(=S)NCc2ccc(F)cc2)cc1	17%	2	-19%	7.9µM*	7%
O=C(CCc1ccccc1)N(Cc1cccnc1)c1nc2ccc(F)cc2s1	.	.	.	.	-6%
Cc1ccc(Sc2ncccc2C(=O)NCC(c2ccc(F)cc2)N2CCOCC2)cc1C (stereo not drawn)	0%	1	.	.	-5%
Cc1ccccc1C(=O)Nc1ccc(S(=O)(=O)N2CCC(c3nc4ccccc4s3)CC2)cc1	.	.	.	.	1%
Cc1[nH]cnc1C(=O)N/N=C/c1c(Cl)cccc1Cl	37%	-29	-6%	-20%	18%
COc1ccc(C)cc1NC(=O)CNC(c1ccccc1)c1ccccc1	?	-12	-3%	30%	14%
CNS(=O)(=O)c1cccc(C(=O)OCC(=O)Nc2ccc(-c3nc4ccc(C)cc4s3)cc2)c1	2%	-5	?	0.22µM*	11%
COCC(=O)Nc1nc2n(n1)C(c1ccccc1)CC(c1ccc(OC)cc1)N2 (stereo not drawn)	-5%[7.66 µM]	-10	0%	-4%	-2%
CN(C(=S)NC(=O)c1ccccc1Br)C1CCCCC1	4%	-4	3.2µM*	0.89µM*	-4%
SMILES	Integrin act MD	Giardia kill	Gal4-VP16 FLuc	RORgamma inh	ERG-DNA inh
C=CCn1c(-c2ccc(Cl)cc2)cnc1SC(C)C(=O)NC(N)=O (stereo not drawn)	14%	?	-4%[10 µM]	?	4%
COCCSc1nnc(NC(=O)CSCc2ccccc2)s1	-3%	15	?	7.9µM*	-5%
COc1ccc(CN(CC2CCCO2)C(=O)c2cc3sccc3n2C)c(OC)c1 (stereo not drawn)	0%	-14	3%	?	-1%
CCOCCc1nn2c(=O)cc(COC(=O)CNC(=O)c3cccc(C)c3)nc2s1	.	.	.	.	7%
COCCNC(=O)C1CCCN(S(=O)(=O)c2ccc3c(ccn3C)c2)C1 (stereo not drawn)	.	.	.	.	0%
COc1ccc2c(c1O)C(=O)c1ccccc1C2=O	.	.	17%	-3%	.
CCN(CCCNC(=O)c1cc2cc3ccc(C)cc3nc2s1)c1ccccc1	.	.	.	.	7%
CCn1cc2c(n1)-c1c(oc(C(=O)Nc3ccc(Br)cc3F)c1C)CC2	.	.	.	.	-1%
Cc1ccccc1NC(=S)NCCSc1ccc(Cl)cc1	8%	-13	?	2.2µM*	18%
CC(=O)Nc1c(C)ccc2nsnc12	20%	4	-6%	?	-3%
COC(=O)COc1ccc(S(=O)(=O)NCc2ccncc2)cc1	-12%	-12	2.8µM*	?	17%
CNC(=O)NC(=O)C(C)OC(=O)CCCc1nc2ccccc2s1 (stereo not drawn)	9%	4	-23%	-34%	10%
C=CCOc1ccc(CNn2cn[nH]c2=S)cc1OCC	-9%[7.66 µM]	13	-13%	11µM*	-3%
Cc1ccc(C(C)C)c(OCCN)c1	?	1	-4%	-15%	11%
COc1ccc(Cl)cc1NC(=O)CNC(c1ccccc1)c1ccccc1	43%	-4	2.5µM*	?	5%
Cc1ccc(C(=O)Nc2ncc3c(Cl)cccc3n2)cc1	-1%	?	4µM*	3.2µM*	0%
Cc1nc2ccccc2cc1C(=O)N/N=C/c1cccs1	26%	7	?	10µM*	-1%
COc1ccc(CNC(=S)Nc2ccccc2)cc1	-13%	5	10µM*	7.1µM*	-1%
CC1CCN(c2ccc(-c3cccc(NS(=O)(=O)c4ccc(F)cc4F)c3)nn2)CC1	.	.	.	.	0%
CCn1c(=O)cc(OCC(=O)NCc2ccc(C)o2)c2ccccc21	19%	-5	7%	14µM*	-8%
COc1ccc(/C=N/NC(=O)c2ccc(O)cc2O)cc1CSc1ccccn1	-1%	-6	2µM*	0.089µM*	0%
CCCCc1ccc(NC(=S)NCCN2CCOCC2)cc1	-10%	6	?	10µM*	-3%
CCOc1cc(NC(=S)Nc2cccc(C)c2)c(OCC)cc1NC(=O)CC(C)C	0%	-16	20µM*	6.3µM*	5%
CC(C)(C)OC(=O)NCCCC[C@H](NC(=O)c1[nH]cnc1C(=O)Nc1ccccc1)C(=O)OC(C)(C)C	-38%	2	?	13µM*	6%
N=c1n(CCN2CCOCC2)c2ccccc2n1CC(=O)c1ccc(Cl)c(Cl)c1	-10%	0	4µM*	?	1%
COc1ccc(-c2nnc(SCC(=O)c3ccc(O)cc3O)o2)cc1	-8%	5	?	5.6µM*	2%
C[C@@H]1C[C@@H]([C@@H](C)CC2CC(=O)NC(=O)C2)C(=O)[C@@H](C)C1	.	.	0%	0.22µM*	.
CCC(=O)N1CCN(c2nc(CC)nc3sc4c(c23)CCCC4)CC1	-18%	-11	1%	13%	8%
CCN(CC)S(=O)(=O)c1ccc(C)c(NC(=S)N2CCN(c3ccccn3)CC2)c1	2%	3	9%	14%	-12%
Cc1cc(C(=O)NCc2ccc(F)cc2)c2ccccc2n1	1%	10	5%	0%	-3%
